Pf growth 48h: Primary qHTS for delayed death inhibitors of the malarial parasite plastid, 48 hour incubation; P. falciparum luciferase growth in erythrocytes, 48 h; Potency, µM (top dose mostly 28.7 µM), for inactives: at the top dose activity change, negative = inhibition, hits mostly inhibitors; 5.9% of 310,000 active; also: potency is read from the fitted curve at half-maximal effect
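Luciferase-expressing parasites in RBCs, 2% Hct / 0.1% parasitemia final; RPMI 1640 + 0.5% Albumax; 37 C, 5% CO2, one generation; luminescence read-out, lower signal = inhibition.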
HCMV inh: qHTS Assay for inhibitors of the human cytomegalovirus (HCMV); HFF cells, HCMV-luciferase reporter, 72 h; active compounds read low; 4.5% of 410,000 active; activity change, negative = inhibition, % at 57.5 µM; in the data active = activity change below about -60%; inconclusive = no clear call, values can overlap the other calls; inactive = above about -39%
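Human foreskin fibroblasts infected with luciferase-reporter HCMV at MOI 1 PFU/cell, compounds at two doses. Luciferase measured 72 h post infection; normalized to buffer-only basal and Salinomycin (10uM) controls.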
Sm TGR inh: qHTS Assay for the Inhibitors of Schistosoma Mansoni Peroxiredoxins; 3% of 360,000 active; purified TGR, DTNB reduction, TNB absorbance 405 nm; Potency, µM (series often up to 114 µM), for the others: top-dose activity change, negative = inhibition, hits mostly inhibitors; Schistosoma mansoni thioredoxin glutathione reductase (TGR), Q962Y6; also: potency is read from the fitted curve at half-maximal effect; nearly all actives have a fitted effect of over 60% in size
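Kinetic colorimetric format: TGR-catalysed, NADPH-driven DTNB reduction monitored via TNB absorbance. Enzyme dispensed at 20 nM; compound exposure 15 min at room temperature before reaction start.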
FBPA Giardia inh: qHTS Assay for Inhibitors of Fructose-1,6-bisphosphate Aldolase from Giardia Lamblia; A8B2U2; purified Giardia FBPA; Potency, µM (top dose mostly 59.6 µM), for the others: at the highest dose activity, negative = inhibition, actives largely listed as inhibitors; 0.71% of 290,000 active; AID 2451, 2010; also: potency is read from the fitted curve at half-maximal effect; nearly all actives have a fitted effect of over 55% in size
Target sequence (A8B2U2 whole entry, looked up): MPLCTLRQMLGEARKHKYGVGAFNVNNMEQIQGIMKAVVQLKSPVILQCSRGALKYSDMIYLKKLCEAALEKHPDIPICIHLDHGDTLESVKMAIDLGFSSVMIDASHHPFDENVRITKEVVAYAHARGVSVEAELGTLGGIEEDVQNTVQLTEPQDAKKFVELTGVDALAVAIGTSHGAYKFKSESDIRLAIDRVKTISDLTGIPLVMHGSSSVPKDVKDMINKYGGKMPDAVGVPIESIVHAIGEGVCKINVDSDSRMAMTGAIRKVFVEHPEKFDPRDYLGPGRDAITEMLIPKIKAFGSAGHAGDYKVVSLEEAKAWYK
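40 nM FBPA preincubated 10 min at RT with compound (up to 57.5 uM final), then substrate plus GAPDH/TPI/NAD/arsenate coupling and diaphorase/resazurin added. Fluorescence read after 20 min at RT, 525/598 nm.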
Pf growth 96h: Primary qHTS for delayed death inhibitors of the malarial parasite plastid, 96 hour incubation. P. falciparum luciferase reporter growth, 96 h. Potency, µM (highest dose often 28.7 µM), without a hit: at the highest dose activity change, negative = inhibition, most hits filed as inhibitors. 6.9% of 320,000 active. AID 504834, 2011; also: potency is read from the fitted curve at half-maximal effect
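Readout is luminescence from an integrated firefly luciferase in P. falciparum. Red cells, 2% hematocrit and 0.05% parasitemia final, were cultured with compound through two parasite generations (96 hours) at 37 C, 5% CO2.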
* marks the source's active call; other numbers are inactive results; i = inactive; ? = inconclusive; / = no result shown; [ ] = dose if it differs, or a comment. A selection: hits, their analogues and other compounds. The true share with any hit is near 14%. Unless noted, calls follow the shape of the dose curve; as a rule, active = well fitted curve in the direction sought with a large enough effect; inconclusive = small, poorly fitted or top-dose-only effect, or another doubt; inactive = no such curve, though single readings can be large; an effect the other way counts as inactive or inconclusive. % is scaled to controls: 0 for no effect and ±100 for the full control effect.

SMILES	Pf growth 48h	HCMV inh	Sm TGR inh	FBPA Giardia inh	Pf growth 96h
CCOc1ccccc1C(=O)Nc1cc2c(cc1N1CCOCC1)n(C)c(=O)n2C	/	-111.7*	-7.7%	/	/
CN1CCN(S(=O)(=O)c2cccc(C(=O)Nc3nc(-c4ccccc4)cs3)c2)CC1	/	247.6	1.3%	-2.5%	-70.5%
CCC1(CC)Cc2ccccc2C2=C(C(=O)N3CCCCC3)C(=O)C(=O)N21	10.2%	-13.9	6.5%	?	-10.1%
O=C(OCC(=O)N1CCc2ccccc21)c1c2c(nc3ccccc13)CCCC2	8.28µM*	-7.3	-5.5%	-2.3%	?
O=C(Nc1nccs1)C1CC(=O)N(Cc2ccco2)C1 (centres undefined)	1.4%	-26.0	10µM*	0.2%	-3.6%
CCC(=O)OC1(C)C(=O)C=C2C=C(/C=C/COC)OC=C2C1=O (centres undefined)	/	/	/	-0.6%	/
Cc1ccc(N=Cc2c(O)n(-c3ccc4c(c3)OCO4)c(=O)c3ccccc23)cc1	/	?	-6.8%	2.2%	8.28µM*
CSc1nc2c(c(=O)[nH]c(=O)n2C)n1CCCc1ccccc1	3.9%	67.3	-17.0%	-6.9%	15.6%
Cc1nn(Cc2ccc(Cl)cc2)c(C)c1NC(=O)CCCn1nc([N+](=O)[O-])c(Cl)c1C	?	-24.4	-12.3%	11.0%	?
O=C(c1ccc(Br)s1)N(Cc1cccnc1)c1nc2ccc(F)cc2s1	/	14.1	-4.8%	/	/
CC(C)(C)OC(=O)N1C(=O)[C@](OC(=O)c2ccccc2)(c2ccc(F)cc2)c2ccccc21	/	-18.3	/	/	/
Cc1ccnc(NC(=S)NC(=O)/C=C/c2ccccc2)c1	51.8%	22.1	-12.5%	-5.1%	29.9%
Cc1cc(C)nc(Nc2nc3ccccc3s2)n1	154.7%	202.9	-0.2%	3.2%	1.65µM*
O=C(O)[C@H]1CN(CCCP(=O)(O)O)CCN1	/	/	/	-0.4%	/
COC(=O)C/C=C\[C@H](C)[C@@H](OC)c1ccccc1Br	/	/	/	-0.5%[12.9 µM]	/
CCc1ccc(NC(=O)Cn2c(=O)n(Cc3ccccc3)c(=O)c3oc4ccccc4c32)cc1	/	13.1	-4.2%	/	/
Cc1ccc(C(=O)N2CCN(c3ccc([N+](=O)[O-])c(NCc4cccnc4)c3)CC2)cc1	8.28µM*	-36.3	4.2%	-10.5%	3.7µM*
O=C(CS(=O)(=O)c1ccccc1)CS(=O)(=O)c1ccccc1	/	65.6	/	/	/
CC1CCN(C2=C(NS(=O)(=O)c3ccc(Cl)cc3)C(=O)c3ccccc3C2=O)CC1	7.38µM*	-12.7	-12.3%	?	1.47µM*
CC(C)Oc1ccc(N2CC(C(=O)Nc3ccc4c(c3)OCO4)CC2=O)cc1 (centres undefined)	/	18.2	-29.7%	1.0%	14.7µM*
CC[C@H](C)/C=C(C)/C=C/C1=CC2=CC(=O)[C@]3(C)OC(=O)[C@@H](C(C)=O)[C@@H]3C2=CO1	?	20.1	14.1µM*	-21.4%	89.2%
CCN=C1NC(c2ccccc2C(F)(F)F)C(C(=O)OC)=C(C)N1C (centres undefined)	/	60.5	/	/	/
CNS(=O)(=O)c1ccc(NC(=O)Nc2cccc(F)c2)cc1	7.3%	-101.5*	11.9%	-0.7%	1.1%
Cc1cc(N2CCN(C(C(=O)NC3CCCC3)c3ccco3)CC2)c2ccccc2n1 (centres undefined)	/	-25.5	/	/	/
CSc1cccc(NC(C)=O)c1	1.7%	7.3	8.4%	-1.1%	13.2%
SMILES	Pf growth 48h	HCMV inh	Sm TGR inh	FBPA Giardia inh	Pf growth 96h
COc1ccc(C2=Nc3ccccc3N(C(=O)c3ccc4ncccc4c3)C2C(=O)NC2CCCC2)cc1 (centres undefined)	/	-77.7*	/	/	/
CCN(CC)S(=O)(=O)c1cc(NC(=O)Cc2ccc(S(=O)(=O)N3CCOCC3)s2)ccc1Cl	/	-99.4*	/	/	/
Cc1ccc(-c2nc3ccccc3c(=O)n2O)cc1	?	83.4	-1.1%	-24.0%	?
C#CCOCCOCCOCCNc1nc(N2CCN(C(=O)[C@H]([C@@H](C)CC)n3cc([C@@H](N)Cc4ccc(O)cc4)nn3)CC2)nc(N2CCN(C(=O)[C@H](Cc3cc4ccccc4[nH]3)n3cc([C@@H](N)C(C)CC)nn3)CC2)n1 (some centres undefined)	?	/	?	3.2%	11.7µM*
CCn1c(SCC(=O)c2c(N)n(C3CC3)c(=O)[nH]c2=O)nc2cc(S(N)(=O)=O)ccc21	?	-6.5	0.1%	/	?
Cc1ccc(Nc2nc(Cl)nc(NC(C)(C)C)n2)cc1	41.3%	11.1	2.1%	1.4%	185.8%
Cc1ccc(NC(=O)c2ccc(-c3nn(C)c(=O)c4ccccc34)cc2)c(C)c1	/	18.2	0.0%	-0.1%	6.57µM*
CCNc1ncc2nc(-c3ccccc3)c(=O)n(CCC#N)c2n1	/	/	/	5.3%	/
COc1cc(OC)cc(C(=O)N[C@H](C(=O)Nc2nc(-c3ccc(OC)c(OC)c3)cs2)C(C)C)c1	13.1µM*	-19.7	-5.7%	-7.5%	10.4µM*
CN(C)c1ccc(/C=N/N=C(N)N)cc1[N+](=O)[O-]	2.08µM*	?	/	-5.0%	281.1%
O=C(Nc1ccccn1)c1ccc(Cl)s1	111.9%	/	-18.3%	3.7%	-28.7%
Cc1cccc(Cl)c1OCCCN1CCOCC1	12.6%	-13.3	51.3%	?	3.7µM*
O=C(NCCc1ccccc1)c1ccc(CSc2nc3cccnc3n2Cc2ccccc2F)cc1	/	11.2	0.4%	/	/
O=C(CCC(=O)Nc1ccc(Br)cc1)N/N=C/c1ccccc1O	?	-65.6*	8.5%	-3.3%	?
COc1ccc(N2C(=O)c3ccccc3NC23C(=O)N(C)c2ccccc23)cc1 (centres undefined)	4.7%	18.6	7.8%	0.9%	/
O=c1cc(COc2ccc(Cl)cc2Cl)nc2scc(-c3ccccc3)n12	/	-19.9	-11.3%	/	/
CCC(C)CCN1C(N(C)C)=NC[C@@H]1CC(C)C (some centres undefined)	13.1µM*	-5.9	-5.4%	/	?
CC(C)(C)NC(=O)C(c1c[nH]c2ccccc12)N(C(=O)Cn1nnc(-c2ccc(Cl)cc2)n1)c1ccccc1F (centres undefined)	?	?	-9.9%	-10.9%	29.6%
CCN(CC)S(=O)(=O)c1ccc(N2CCCCC2)c(NC(=O)C2=COCCO2)c1	1.85µM*	?	0.9%	/	1.47µM*
CCC(C)(C)n1nnnc1C(c1cc2ccc(C)cc2[nH]c1=O)N(Cc1cccnc1)Cc1ccco1 (centres undefined)	11.7µM*	50.5	?	-1.2%	43.2%
CCc1cc(C(=O)N2CCN(c3ncccn3)CC2)sc1C	?	-31.3	2.9%	/	-9.8%
O=C(Nc1ccc(C(=O)N2CCC(N3CCOCC3)CC2)cc1)c1ccc(Br)o1	30.0%	6.2	31.6µM*	/	0.0%
O=C1C(NS(=O)(=O)c2ccccc2)=C(N2CCN(c3ccc(F)cc3)CC2)C(=O)c2ccccc21	13.1µM*	-39.8	?	?	?
CCn1cc(C(=O)NC(C)C2CC3CCC2C3)cn1 (centres undefined)	-0.7%	-25.3	3.3%	0.6%	-15.3%

Source: PubChem BioAssay
